Some test systems named below: HCT-15 colon; HT29 colon; SNB-75 CNS; SNB-19 CNS; U251 CNS; PC-3 prostate; SK-MEL-5 melanoma; UACC-62 melanoma; LOX IMVI melanoma; SK-MEL-28 melanoma; EKVX NSCLC; SN12C renal; UO-31 renal; TK-10 renal; ACHN renal; CAKI-1 renal; A498 renal; CCRF-CEM leukemia; MOLT-4 leukemia.
What all share (assay): NCI-60 one-dose screen, 48 h (100 = growth as untreated, 0 = no growth, -100 = all killed)
What all share (conditions): 10 µM unless noted

Compounds without any hit were thinned out: in the full panel of roughly 83,000, 20% have a hit.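 Assay: single dose, 48 h. Readout: percent growth (0 = no net growth; negative = cell death). Active: <10.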 A number with no mark means an inactive call. Active and inactive are the calls of the source.

On to `C=CCN1C(=O)c2cccc3c(-c4ccc5c(c4)ncn5C4CCCCC4)ccc(c23)C1=O`, for which the growth in the assay with HCT-15 colon is 44.9%; in the assay with HT29 colon, 23.4%; in the assay with SNB-75 CNS it was 50.2%; with SNB-19 CNS, 76.1%; in the assay with U251 CNS, 52%; in the assay with PC-3 prostate, 22.8%. In addition, the growth is -27.8% (active) with SK-MEL-5 melanoma; 44% with UACC-62 melanoma; 50.3% with LOX IMVI melanoma; 76.7% in the assay on SK-MEL-28 melanoma; 52.9% in the assay with EKVX NSCLC; 61.5% with SN12C renal. The growth was 34.5% with UO-31 renal; 69.9% with TK-10 renal; 55.3% with ACHN renal; 52.2% with CAKI-1 renal; 76.9% in the assay with A498 renal; 33% in the assay on CCRF-CEM leukemia. Also, in the assay with MOLT-4 leukemia, the growth is 5.4% (active).
Turning to `CC(C)[C@@H]1CC[C@@H]2[C@@H]1[C@H](OC(=O)/C=C/c1ccccc1)[C@]1(C(C)C)C[C@@H](OC(=O)CO)[C@@]2(C)O1`, the growth was 78% in the assay on HCT-15 colon; 75% in the assay on HT29 colon; 38.1% with SNB-75 CNS; 99% in the assay with SNB-19 CNS; 74.3% in the assay on U251 CNS; 30% in the assay with PC-3 prostate. The growth in the assay with SK-MEL-5 melanoma was 81.2%; in the assay on UACC-62 melanoma it was 84.3%; in the assay on LOX IMVI melanoma, 81%; in the assay with SK-MEL-28 melanoma, 104%; in the assay with EKVX NSCLC it was 63%; in the assay on SN12C renal, 49.7%. Moreover, the growth in the assay on UO-31 renal was 3.86% (active); in the assay on TK-10 renal, 94.9%; with ACHN renal, 17%; in the assay with CAKI-1 renal, 65.5%; with A498 renal, -51.8% (active); in the assay on CCRF-CEM leukemia it was 77.1%. For the same molecule, the growth with MOLT-4 leukemia is 58.4%.
In the case of `O=C(O)c1ccc2c(c1)nc(Nc1cccc(Cl)c1)c1ccncc12`, the growth in the assay on HCT-15 colon is 5.48% (active); in the assay on HT29 colon it was 19.2%; in the assay with SNB-75 CNS it was -25.6% (active); in the assay on SNB-19 CNS, 13.5%; with U251 CNS it was -24.6% (active); in the assay on PC-3 prostate it was 10.1%. The growth with SK-MEL-5 melanoma is -64.9% (active); in the assay with UACC-62 melanoma, -50.4% (active); in the assay on LOX IMVI melanoma, 7.77% (active); in the assay with SK-MEL-28 melanoma, 3.16% (active); in the assay on EKVX NSCLC it was 19.6%; in the assay with SN12C renal, 12.5%. In addition, the growth with UO-31 renal is -14% (active); in the assay on TK-10 renal, 0.456% (active); in the assay on ACHN renal, -0.277% (active); in the assay with CAKI-1 renal it was -16.7% (active); with A498 renal, -49.9% (active); in the assay on CCRF-CEM leukemia it was 3.22% (active). Besides, the growth in the assay with MOLT-4 leukemia was -6.15% (active).
For `CN(C)CCn1c(=O)c2c3cc4c(cc3n(CCN(C)C)c2c2ccc(Cl)cc21)OCO4`, the growth is 43.3% with HCT-15 colon; 25.1% in the assay on HT29 colon; 70.8% with SNB-75 CNS; 34.3% with SNB-19 CNS; 44.6% with U251 CNS; 36.2% in the assay with PC-3 prostate. Further, the growth was 52.8% in the assay with SK-MEL-5 melanoma; 76.9% with UACC-62 melanoma; -88.2% (active) in the assay with LOX IMVI melanoma; 87% with SK-MEL-28 melanoma; 74% in the assay with EKVX NSCLC; 31.7% with SN12C renal. Besides, the growth is 57.8% in the assay with UO-31 renal; 103% in the assay with TK-10 renal; 26.3% in the assay on ACHN renal; 42.4% with CAKI-1 renal; 67.1% in the assay on A498 renal; 14.4% in the assay with CCRF-CEM leukemia. The growth with MOLT-4 leukemia is 3.05% (active).
In the case of `Cc1cc(Oc2ccccc2)ccc1Nc1ncnc2ccc(-c3cnc(Cl)c(NS(C)(=O)=O)c3)cc12`, the growth was 21.6% with HCT-15 colon; 15.8% in the assay with HT29 colon; 0.0921% (active) in the assay with SNB-75 CNS; 32.4% in the assay with SNB-19 CNS; 29.4% in the assay with U251 CNS; 25.3% in the assay with PC-3 prostate. Also, the growth is -25.3% (active) in the assay on SK-MEL-5 melanoma; 10.5% in the assay with UACC-62 melanoma; -3.68% (active) in the assay on LOX IMVI melanoma; 7.7% (active) in the assay on SK-MEL-28 melanoma; 21.3% with EKVX NSCLC; 35.6% with SN12C renal. The growth with UO-31 renal was 3.47% (active); with TK-10 renal it was 4.28% (active); in the assay with ACHN renal, 30.4%; in the assay with CAKI-1 renal, 2.11% (active); with A498 renal, -30.8% (active); in the assay with CCRF-CEM leukemia, 21.2%. For the same molecule, the growth in the assay with MOLT-4 leukemia is -0.671% (active).
As for `C/C(=C(/c1ccc(Cl)cc1)c1ccc(OCCN2CCCC2)cc1)c1ccccc1`, the growth with HCT-15 colon is 8.01% (active); in the assay with HT29 colon, 4.46% (active); in the assay with SNB-75 CNS it was 86.1%; with SNB-19 CNS, 80.7%; in the assay on U251 CNS, 63.9%; in the assay on PC-3 prostate, 64.5%. Also, the growth is 14.9% in the assay with SK-MEL-5 melanoma; 48.9% in the assay with UACC-62 melanoma; 30.6% in the assay on LOX IMVI melanoma; 62% in the assay with SK-MEL-28 melanoma; 55.2% with EKVX NSCLC; 80.8% with SN12C renal. Also, the growth in the assay with UO-31 renal is 63%; with TK-10 renal, 87.7%; in the assay with ACHN renal, 82.9%; with CAKI-1 renal it was 81.8%; in the assay with A498 renal, 77.6%; in the assay with CCRF-CEM leukemia, 59.2%. Also, the growth with MOLT-4 leukemia was 68.7%.
As for `COc1cc2ncnc3c2cc1OCCCCCN(C)Cc1ccc(Br)cc1N3`, the growth was 19.5% in the assay with HCT-15 colon; 28.9% with HT29 colon; 74.5% in the assay on SNB-75 CNS; 88.4% in the assay on SNB-19 CNS; 68.6% with U251 CNS; 39% in the assay on PC-3 prostate. For the same molecule, the growth is 72.7% in the assay on SK-MEL-5 melanoma; 43.8% with UACC-62 melanoma; 32.8% with LOX IMVI melanoma; 74.8% in the assay with SK-MEL-28 melanoma; 21.4% with EKVX NSCLC; 32.5% with SN12C renal. Moreover, the growth in the assay with UO-31 renal is 11.2%; with TK-10 renal, 3.42% (active); in the assay on ACHN renal, 8.64% (active); in the assay with CAKI-1 renal it was 19.3%; with A498 renal, 60.9%; in the assay on CCRF-CEM leukemia it was 51.8%. Besides, the growth in the assay on MOLT-4 leukemia is 22.1%.

The values are drawn from PubChem BioAssay (NCI).
